# Screens: PubChem, several laboratories
# NALP3 yeast inh: inhibitors of NALP3 inflammasome in yeast. inhibition, % at 10 µM. AID 2825. hit rate 0.39% among 330,000. Yeast reconstituted NLRP3/ASC/caspase-1, beta-gal luminescence, 24 h;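 active = inhibition of 50% or more; inactive = inhibition below 50%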
# TIM10 inh: inhibits growth of TIM10 yeast strain; S. cerevisiae TIM10 strain growth, BacTiter-Glo luminescence, 24 h; inhibition, % at 10 µM; hit rate 1.4% among 330,000; AID 463195;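 active = inhibition of 40% or more at the single tested concentration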;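 also: wild-type TIM10 isogenic control strain grown at permissive 25 °C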
# tim23-1 inh: growth inhibitors of tim23-1 mutant yeast. S. cerevisiae tim23-1 growth, BacTiter-Glo luminescence, 24 h. inhibition, % at 20 µM. hit rate 1.3% among 330,000. AID 463212;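 active = growth inhibition of the mutant yeast at or above 50%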;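 also: temperature-sensitive mutant grown at 25 °C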
# tim10-1 inh: growth inhibitors of tim10-1 mutant yeast; inhibition, % at 20 µM; hit rate 2.2% among 330,000; S. cerevisiae tim10-1 ts strain growth, BacTiter-Glo, 24 h; AID 463190;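 active = inhibition of at least 40%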;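 also: mutant grown at 25 °C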
# V-ATPase pHluor: regulators of yeast V-ATPase proton transport; S. cerevisiae, pHLuorin cytosolic pH fluorescence; response, % at 10 µM; hit rate 0.37% among 350,000; AID 504577; in the data active = response mostly above about 7.3%, no sharp cut-off; inactive = mostly below about 5.4%; also: actives read high
# NALP1 inh: blocks the NALP1 inflammasome reconstituted in yeast; S. cerevisiae NALP1/ASC/caspase-1 growth, X-gal OD620, 72 h; AID 2071; hit rate 0.61% among 280,000; inhibition, % at 10 µM; in the data active = inhibition mostly above about 24%, no sharp cut-off; inactive = mostly below about 32%
# TIM10 conf: confirmation of TIM10 yeast growth inhibitors. shares compounds with TIM10 inh. S. cerevisiae tim10 strain growth, BacTiter-Glo luminescence, 24 h. inhibition, % at 10 µM. hit rate 63% among 4,600. AID 463215;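 active = inhibition of yeast growth at or above a set limit in either of two replicates at 10 µM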; also: this counterscreen used the strain with wild-type TIM10
# A number is an active result; – = inactive; · = not tested or not shown. A selection: hits, their analogues and other compounds. The true share with any hit is near 4.2%.
SMILES,NALP3 yeast inh,TIM10 inh,tim23-1 inh,tim10-1 inh,V-ATPase pHluor,NALP1 inh,TIM10 conf
Fc1ccc(C2CCCN2Cc2nc(Cc3ccccc3)no2)cc1 (configuration not stated),–,–,–,–,–,–,·
O=C(NCc1cccc(F)c1)C1CCN(S(=O)(=O)Cc2ccccc2)CC1,–,–,–,–,–,–,·
O=C(c1ccc(Br)o1)N1CCN(c2ccccn2)CC1,–,–,–,–,–,–,·
Cc1cccc(C(=O)Nc2ccc(C(=O)/C=C/c3cccnc3)cc2)c1,·,·,·,·,–,–,·
CC(=O)c1cccc(NC(=S)NCCCCc2ccccc2)c1,–,41.1,–,–,–,–,–
COC(=O)[C@@H]1CCCN1C(=O)CCc1nnc(CCC2CCCCC2)o1,–,45,–,–,–,–,–
O=C1CN(C(=O)c2c(F)cccc2F)C(c2ccccc2)c2cc(Br)ccc2N1 (configuration not stated),–,–,–,–,–,–,·
CC1CCc2c(C(=O)NCCN3CCOCC3)csc2C1 (configuration not stated),–,–,–,–,–,–,·
Cn1cc(C(=O)CCl)c2ccccc21,·,·,·,·,–,–,·
O=C(CCN1C(=O)c2ccccc2C1=O)NC(=S)Nc1cccc(Cl)c1,–,40.6,–,–,–,–,–
CCOC(=O)c1sc(=NC(=O)c2ccccc2Br)n(C)c1C,–,–,–,–,–,–,·
N#C/C(=N\Nc1cccc([N+](=O)[O-])c1)C(=O)c1ccc(Br)cc1,–,–,–,–,–,–,·
C[C@@H]1CN([C@@H](C)CO)C(=O)c2c(c3ccccc3n2C)-c2ccccc2CO[C@H]1CN(C)S(=O)(=O)c1ccc(C#N)cc1,·,·,·,·,–,·,·
Cc1c(Cl)cccc1NC(=O)CSc1nccn1C,–,–,–,–,–,–,·
CN1CCN(C(=S)c2cn(Cc3ccc(F)cc3)c3ccccc23)CC1,–,–,–,–,–,–,·
Oc1ccc(N=Nc2c(O)ccc3ccccc23)cc1,–,54,–,–,–,·,65
Cc1ccc(-c2noc(CSc3nnc(-c4ccncc4)n3-c3ccc(C)cc3)n2)cc1,–,42.8,–,–,–,–,38.9
O=C(COc1ccc2c(c1)CCC2)N1CCc2ccccc21,–,45,–,–,–,–,37
C=CCn1c(O)c(N=Nc2ccccc2)c2ccccc21,–,–,–,–,–,–,·
CN(CCOc1ccccc1)C(=O)c1ccc(OC2CCN(C(=O)C3CC3)CC2)cc1,–,–,–,–,–,–,·
COc1cc2c(cc1OC)CN(C(=O)C1CCCN1S(=O)(=O)c1ccc(C)cc1)CC2 (configuration not stated),–,–,–,–,–,–,·
Cc1[nH]nc(N=CC2=C(O)CC(C)(C)CC2=O)c1-c1ccc(Cl)cc1,–,41,–,–,–,–,30
Cc1ccc(NC(=S)NNC(=S)NNc2ccccc2)cc1C,·,·,·,·,–,·,·
CC(C)CC(=O)NC(=S)Nc1ccc(NC(=O)c2cccs2)cc1,–,51.4,–,–,–,–,–
N#C/C(=C\c1ccc([N+](=O)[O-])o1)c1nc2ccccc2[nH]1,–,58.6,–,–,·,101.1,66.1
SMILES,NALP3 yeast inh,TIM10 inh,tim23-1 inh,tim10-1 inh,V-ATPase pHluor,NALP1 inh,TIM10 conf
O=C(COc1ccccc1)Nc1ccc(S(=O)(=O)N2CCCCCC2)cc1,–,71.1,–,–,–,–,59.7
OC(c1ccccc1)c1ccncc1 (configuration not stated),–,–,–,–,–,·,·
O=C(O)c1ccc(-c2noc(-c3ccccc3Cl)n2)cc1,–,–,–,–,–,·,·
O=S(=O)(c1cccc(-c2nnc(SCc3nc4ccccc4s3)o2)c1)N1CCOCC1,–,43.3,–,–,–,–,–
CCOC(=O)NC(=S)Nc1ccc(C(C)(C)C)cc1Br,–,50,–,–,–,–,39
C/C(=N\NC(=S)NC1CCCCC1)c1c(F)cccc1F,–,–,–,–,–,–,·
Cc1ccccc1C(N)c1ccncc1 (configuration not stated),–,81,–,–,–,–,–
Cc1ccc(CC(=O)OCC(=O)NC2CCCC(C)C2C)cc1C (configuration not stated),–,50,–,–,–,–,–
Cc1ccc(N=Cc2c(O)n(-c3nccs3)c(=O)c3ccccc23)cc1,–,41.1,–,–,–,–,–
Cc1cc(C)nc(SCC(=O)Nc2nc(-c3ccccc3)c(-c3ccccc3)o2)n1,–,–,–,–,–,–,·
COc1ccccc1NC(=O)Nc1cc(F)ccc1F,–,46,–,–,–,–,–
Cc1ccc(-c2nc3cc(NS(=O)(=O)c4ccc(C)cc4)ccc3o2)cc1,–,45,–,–,–,–,37
COc1ccc(CN(C)C(=O)c2ccccc2OCc2c(C)noc2C)c(OC)c1,–,–,–,–,–,·,·
Cc1ccccc1NS(=O)(=O)c1ccc(NC(=O)CSCc2ccc(Br)cc2)cc1,–,41.2,–,–,–,–,–
CCCSc1nc(N2CCCC2)c2c(c1C#N)CC(C)(C)OC2,–,–,–,–,–,·,·
Cc1[nH]c(=O)[nH]c(=O)c1/C=N/NC(=O)CCCCCNC(=O)OC(C)(C)C,–,–,–,–,–,–,·
CCC(C)(C)n1nnnc1C(c1cccnc1)N1CCCc2ccccc21 (configuration not stated),–,40,–,–,–,–,37
COc1ccc(-c2cc(-c3ccccc3)c(C#N)c(=S)[nH]2)cc1,–,–,–,–,–,–,·
Cc1cccc(SCC(=O)Nc2ccc3c(c2)OCCO3)c1,–,–,–,–,–,–,·
C=CCN(CC=C)C(=S)NC(=O)/C=C/c1ccc(OC)cc1,–,44.4,–,–,–,–,–
COc1ccc(C(=O)NC2CCN(C(=S)Nc3cccc(C)c3)CC2)cc1,–,–,–,–,–,–,·
Cc1ccc(NC(=O)CSc2nc3ccccc3c(=O)[nH]2)cc1[N+](=O)[O-],–,–,–,–,–,·,·
Cn1c(SCc2ccc3c(c2)OCO3)nnc1-c1ccccc1,–,97,–,–,–,·,–
Cc1ccc(-c2nc3cc(N)ccc3o2)cc1,–,41,–,–,–,–,30
CC1(C)Cc2c(cnn2-c2ccc(F)cc2)C(NC(=O)CCN2CCCCO2)C1 (configuration not stated),–,–,–,–,–,–,·
CCNC(=S)N/N=C/c1cn(Cc2ccc(F)cc2)c2ccccc12,–,43,–,–,–,–,51
O=[N+]([O-])c1ccc(N/N=C/c2cccnc2)cc1,–,41.8,–,–,–,–,–
